The values that follow come from PubChem BioAssay AID463173 (ICCB-Longwood Screening Facility, Harvard Medical School, 2010).

Out of some 52,000 compounds screened, about 4,300 (8.3%) were called active. The list comes from a sample in which actives are over-represented; it also holds similar structures and randomly drawn compounds. Unmarked numbers belong to inactive results. No stated cut-off is given here; in the data, active means survival mostly below about 52% (no sharp cut-off); inactive means mostly above about 56%.

This assay deals with DeltatarO mutant. Briefly: growth inhibition of S. aureus wild type versus tarO mutant, primary screen, teichoic acid synthesis inhibitors, RN4220, OD600 (AID 463173). The following applies: OD600, 18 h, stronger effect = lower value, screened at 18.75 µg/mL (by protocol).
For `O=C1CSC2(C(=O)N(Cc3ccccc3F)c3ccccc32)N1c1cccc(C(F)(F)F)c1` (stereo not given), the survival is 87%.

As to `Cc1cc(C)cc(OCCCn2c(-c3ccc(Cl)cc3)nc3ccccc3c2=O)c1`, the survival is 58%.

With `CCC1CCCCN1C(=O)CSc1nnc(-c2ccc(OC)c(OC)c2)o1` (stereo not given), the survival was 71%.

`COc1cc2c(cc1NC(=O)COc1ccc(Br)cc1)oc1ccccc12`: the survival is 72%.

Turning to `O=C(N/N=C/c1ccco1)C1c2ccccc2Oc2ccccc21`, the survival is 96%.

As for `COc1ccc(CNC(=O)CCCn2ccc3cc(S(=O)(=O)N4CCCC4)ccc32)cc1`, the survival was 101%.

Turning to `Cc1ccccc1CNC(=O)CN1C(=O)CSc2ccc(S(=O)(=O)N(C)C)cc21`, the survival was 78%.

For the compound `COc1ccc(Cl)cc1Nc1cc(C)nc2nc(-c3ccccc3C)nn12`, the survival is 70%.

As for `CCc1cccc(C)c1Nc1c(-c2cccc(O)c2)nc2sccn12`, the survival was 105%.

Turning to `O=C(Nc1ccccc1C(=O)N1CCOCC1)C1COc2ccccc2O1` (stereo not given), the survival is 95%.

In the case of `COc1ccc(-c2nc(C)c(CCNC(=O)c3cccc(C)c3)s2)cc1OC`, the survival was 86%.

On to `O=C(NCc1ccccc1Cl)c1ccc2oc(=O)n(Cc3ccccc3)c2c1`, for which the survival is 72%.

As to `CC(C)(C)c1ccc(-c2nc3cc(NC(=O)c4cccc(Br)c4)ccc3o2)cc1`, the survival was 73%.

Consider `Cc1ccc(CNC(=O)Cn2c(=O)ccc3cc(S(=O)(=O)N4CCC(C)CC4)ccc32)cc1`, for which the survival was 37% (active).

Consider `NC(Cc1c[nH]c2ccccc12)C(=O)NCc1ccccc1` (stereo not given), for which the survival was 92%.

Consider `Cc1cc(C(=O)O)on1`, for which the survival was 83%.

Consider `COc1ccc2c(c1)CCc1c(C(=O)Nc3c(C)nn(Cc4ccc(Cl)cc4)c3C)noc1-2`, for which the survival is 107%.

As for `COC(=O)c1ccccc1NC(=O)CSc1nc2sc3c(c2c(=O)[nH]1)CCCC3`, the survival is 61%.

Turning to `CC(C)CC(=O)Nc1cccc(-c2cn3cccnc3n2)c1`, the survival is 83%.

Turning to `COc1ccc(OC)c2sc(N(Cc3cccnc3)C(=O)c3ccc(C(C)=O)cc3)nc12`, the survival was 120%.

Take `COc1cc(NC(=O)CC2C(=O)N(c3cccc(C)c3)C(=O)N2Cc2cccs2)cc(OC)c1` (stereo not given): the survival was 66%.

Turning to `N#Cc1c(-n2ncnc2-c2ccccc2C(F)(F)F)sc2c1CCCCC2`, the survival was 6% (active).

For `COc1cc(-c2cc(OC)c3c(C)oc(C)c3c(=O)c2)ccc1OC(=O)c1ccc(C)cc1`, the survival was 88%.

As to `Cc1c(Cl)cccc1N1CC(c2nc3ccccc3n2Cc2ccccc2F)CC1=O` (stereo not given), the survival is 41%.

Turning to `CCCNc1ccc(-c2nc(-c3ccco3)no2)cc1[N+](=O)[O-]`, the survival was 57% (active).

Take `COc1cc(C2C(C(=O)Nc3ccc(C)cc3C)=C(C)Nc3nc(SCc4ccccc4)nn32)cc(OC)c1OC` (stereo not given): the survival is 64%.

As for `Cc1cc(C)cc(N2C(=O)CSC23C(=O)N(CC(=O)Nc2ccc(F)cc2F)c2ccccc23)c1` (stereo not given), the survival is 99%.

With `Cn1c(=O)n(C)c2cc(N3CCCCC3)c(NC(=O)c3ccc(Cl)cc3)cc21`, the survival is 74%.

As for `CCOc1ccc(NC(=O)CSc2cn(CC(=O)N3CCOCC3)c3ccccc23)cc1`, the survival is 95%.

`O=C(Cn1cc(SCc2ccccc2F)c2ccccc21)N1CCCCCC1`: the survival was 73%.

As for `CCOc1ccccc1NC(=O)CSc1nc2c(c(=O)[nH]1)CCC2`, the survival is 101%.

For `O=C(CSc1nc2ccccc2nc1Cc1ccc(Cl)cc1)N1CCN(c2ccccc2F)CC1`, the survival is 71%.

In the case of `COc1cc(NC(=O)c2nc3cc(C)c(C)cc3n(C)c2=O)cc(OC)c1OC`, the survival was 94%.

For `Cc1c(C(=O)Nc2ccc(Br)cc2F)oc2ccc(S(=O)(=O)N3CCC4(CC3)OCCO4)cc12`, the survival was 81%.

Consider `Cc1ccc(CSc2nnc(-c3ccc(O)cc3)o2)cc1`, for which the survival was 84%.

On to `Cc1nc2ccc(NC(=O)C3CCCCC3)cc2c(=O)n1Cc1ccccc1`, for which the survival is 63%.

Take `COc1ccc(NC(=O)C2CCCN(S(=O)(=O)c3cccs3)C2)cc1` (stereo not given): the survival is 96%.

As for `CCc1cccc(C)c1Nc1c(-c2cccs2)nc2ncccn12`, the survival was 73%.

As to `CCC(=O)Nc1ccccc1-c1nc2ccccc2n(CC(=O)c2ccc(C)c(C)c2)c1=O`, the survival is 33% (active).

As to `Cc1ccc(CSC2=Nc3ccccc3C3=NC(CCC(=O)N4CCN(c5ccccc5)CC4)C(=O)N23)cc1` (stereo not given), the survival is 85%.

Turning to `O=S(=O)(c1ccccc1)c1nnn2c1nc(NC1CCCCCC1)c1sccc12`, the survival is 72%.

As for `Cc1[nH]c2ccc(F)cc2c1CCNC(=O)c1cc2cc(Cl)ccc2oc1=O`, the survival is 52%.

As for `Cc1cc2oc(=O)c(CC(=O)O)c(C)c2c2occ(-c3ccccc3)c12`, the survival is 53%.

As to `CCCNC(=O)CSc1nc2ccccc2nc1Cc1ccc(Cl)cc1`, the survival was 74%.

`COc1ccc(NC(=O)CCCN2C(=O)COc3ccc(C)cc32)cc1OC`: the survival was 119%.

Consider `CCOC(=O)c1cc2c(=O)n3ccccc3nc2n(CC2CCCO2)c1=NC(=O)c1ccc(F)cc1` (stereo not given), for which the survival is 54%.

Consider `Cc1ccc2oc(=O)n(CCNC(=O)Nc3ccccc3Cl)c2c1`, for which the survival is 72%.

Regarding `Cc1ccc(CNC(=O)CCc2nc3cccnc3n2Cc2ccccc2)cc1`, the survival was 74%.

On to `Cc1ccc(C(=O)N2CC(=O)NC(=O)C2)cc1`, for which the survival is 83%.

For the compound `COc1cn(CC(=O)Nc2cccc(C)c2)c(CN2CCCCC2)cc1=O`, the survival was 85%.

Turning to `CCCN1C(=O)c2[nH]nc(-c3ccccc3O)c2C1c1ccc(OCc2ccccc2)c(OCC)c1` (stereo not given), the survival is 40% (active).

On to `O=C(COc1ccccc1Cl)Nc1ccc2oc(-c3ccccc3F)nc2c1`, for which the survival is 67% (active).

In the case of `Cc1noc(Cn2c(=O)c3cc4c(cc3n(CC(=O)Nc3ccccc3F)c2=O)OCO4)n1`, the survival was 77%.

Take `Cc1ccc2ncc(C(=O)Nc3cccc(C(F)(F)F)c3)c(=O)n2c1`: the survival was 122%.

`COCCCN(Cc1ccco1)C(=O)c1cc2c(s1)-c1ccccc1OC2`: the survival is -3% (active).

As for `O=C1c2[nH]nc(-c3ccccc3)c2C(c2ccccc2)N1c1cccc(C(F)(F)F)c1` (stereo not given), the survival was 20% (active).

For `O=S(=O)(Nc1ccc(-c2ccc(N3CCCC3)nn2)cc1)c1ccc(Cl)cc1`, the survival was 102%.

In the case of `Cc1ccc(-c2nc3c(cnn3-c3ccccc3)c(=O)n2-c2cccc(Cl)c2)cc1`, the survival is 33% (active).

`CCc1ccc(CN(Cc2ccco2)C(=O)c2ccc(OC)cc2)cc1`: the survival is 52% (active).

For the compound `O=C(Nc1nnc(S(=O)(=O)N2CCCc3ccccc32)s1)c1ccccc1Br`, the survival was 17% (active).

On to `CSc1ccc(C2c3c(-c4ccccc4O)n[nH]c3C(=O)N2Cc2ccncc2)cc1` (stereo not given), for which the survival was 70%.

For the compound `COc1ccccc1Nc1ncc(C(=O)Nc2ccc(OC)c(OC)c2)c2ccccc12`, the survival was 43% (active).

On to `COc1cccc(Cc2nc3ccccc3nc2SCC(=O)Nc2ccccc2F)c1`, for which the survival is 67%.

In the case of `COc1ccc(-n2cc(C(=O)NCc3cccc(OC)c3)c3ccccc3c2=O)cc1`, the survival is 110%.

Regarding `COc1ccc(-c2nc3scc(CCNS(=O)(=O)c4cccs4)n3n2)cc1`, the survival is 6% (active).

`CCOc1ccccc1CN(CCc1ccc2c(c1)OCO2)Cc1cccc(OC)c1OC`: the survival was 34% (active).

Regarding `O=C1Nc2ccccc2Oc2cc(Oc3ccccc3)ccc21`, the survival is 33% (active).

`O=C(CCn1c(=O)c2sccc2n(Cc2ccccc2F)c1=O)NCc1ccc2c(c1)OCO2`: the survival is 84% (active).

Turning to `Cc1cc(C(=O)Nc2cccc(OC(C)C)c2)c(C)o1`, the survival is 105%.

For `CCC1CCc2c(sc(NC(=O)C3c4ccccc4Oc4ccccc43)c2C(=O)OC)C1` (stereo not given), the survival was 72%.

Take `COCCCNC(=O)c1oc2c(c1C)-c1nn(Cc3ccccc3Cl)cc1CC2`: the survival was 66%.

For the compound `Cc1nc(N2CCOCC2)c2c(C(=O)N3CCN(c4ccccc4)CC3)c(C)oc2n1`, the survival was 37% (active).

For `COc1ccc2c(c1)CCc1c(C(=O)Nc3ccccc3C(F)(F)F)noc1-2`, the survival was 143%.

Take `CCC(C)NC(=O)c1ccc2nc(Cc3ccc(OC)cc3)oc2c1` (stereo not given): the survival is 76%.

In the case of `COc1ccc(NC(=O)C2CCCN(S(=O)(=O)c3ccc4[nH]c(=O)ccc4c3)C2)cc1Cl` (stereo not given), the survival is 82%.

As to `CCOc1ccc2nc(N3CCCC(C(=O)Nc4ccc(OC)cc4)C3)sc2c1` (stereo not given), the survival was 60%.

Regarding `O=C1c2ccccc2-c2n[nH]c(=S)nc21`, the survival was 64%.

On to `O=C(Nc1cc(-c2nc3ccccc3o2)ccc1Cl)c1cc([N+](=O)[O-])ccc1N1CCOCC1`, for which the survival is 57%.

For `O=C(NCc1ccc(F)cc1)c1cnc(N2CCOCC2)c2ccccc12`, the survival is 95%.

`O=C(CSc1nc(-c2ccccc2)nc2c1CCCC2)c1ccc(Cl)cc1`: the survival was 76%.

On to `CCOc1ccc(-n2c(SCC(=O)N3CCOCC3)nc3c([nH]c4ccccc43)c2=O)cc1`, for which the survival was 0% (active).

For the compound `Cc1nc(-c2ccccc2)cc(=O)[nH]1`, the survival was 109%.

For the compound `Cc1ccc(-c2c3c(=O)n(C)c(=O)n(C)c3c3n2-c2ccccc2NC3c2ccc(C)cc2O)cc1` (stereo not given), the survival was 2% (active).

With `CCOc1ccc(CCNS(=O)(=O)c2c(C)nc3scc(C)n3c2=O)cc1OCC`, the survival is 83%.

With `Cc1ccc(NC(=O)Cn2c(=O)n(Cc3nc(-c4ccccc4)no3)c(=O)c3cc4c(cc32)OCO4)c(C)c1`, the survival is 62%.

In the case of `COc1ccc(Cl)cc1NC(=O)Cn1c(=O)c(-c2ccccc2NC(C)=O)nc2ccccc21`, the survival is 103%.

Turning to `CCOc1ccc(CNC(=O)Cn2nc(C)n3cccc3c2=O)cc1`, the survival was 101%.

As to `CCOc1cccc2cc(-c3nc(-c4ccc(Cl)cc4)c(C)s3)c(=O)oc12`, the survival was 105%.

For the compound `Cc1ccc(NC(=O)CCC(=O)N2Cc3ccccc3Oc3ncccc32)cc1`, the survival was 49%.

Regarding `CCC(=O)N1CCc2cc(S(=O)(=O)Nc3cc(C)ccc3OC)ccc21`, the survival was 84%.

In the case of `O=C(Nc1ccc(O)cc1)c1cccc(S(=O)(=O)N2CCOCC2)c1`, the survival was 77%.

As to `Cc1ccc(-n2ncc(C(=O)NCCN3CCOCC3)c2C2CCN(C(=O)OC(C)(C)C)CC2)c(C)c1`, the survival was 37% (active).

On to `Cc1c(Cl)cccc1NC(=O)c1cccc(NC(=O)N2CCSc3ncccc32)c1`, for which the survival was 80%.

With `N#Cc1c(-c2cccs2)cc(-c2cccs2)nc1SCc1cccnc1`, the survival was 65%.

Take `CCC(=O)Nc1ccc2nc(SCc3ccccc3)sc2c1`: the survival is 76%.

As to `CC(=O)Nc1nonc1-c1nnc(SCC(=O)Nc2ccccc2)n1-c1ccccc1`, the survival is 39% (active).

As for `COc1ccccc1-c1noc(-c2ccc(NCc3cccnc3)c([N+](=O)[O-])c2)n1`, the survival was 47%.

Regarding `COc1cc(NC(=O)N2CCC(CN3CCCC3)CC2)cc(OC)c1OC`, the survival was 79%.

`CCS(=O)(=O)N1CCc2cc(C(=O)Nc3ccc(OC)c(Cl)c3)ccc21`: the survival was 47%.

Take `Cc1ccc(C)c(NC(=O)Cn2c(=O)n(Cc3ccc4c(c3)OCO4)c(=O)c3ccc(C(=O)NC4CCCCC4)cc32)c1`: the survival is 88%.
